Assay results reported in PubChem BioAssay (NCATS).
Results filed as inconclusive are left out. A call without a number means that no potency is given here. The source made the active and inactive calls. The call rests on the fitted dose curve; in most records, active means well fitted curve in the direction sought with a large enough effect; inconclusive means small, poorly fitted or top-dose-only effect, or another doubt; inactive means no such curve, though single readings can be large; an effect the other way counts as inactive or inconclusive.

Assay: qHTS for Inhibitors of Ubiquitin-specific Protease USP2a Using CHOP2 as the Reporter: K633 Counterscreen (AID 652168)
Details: No-enzyme DiUb K48 IQF substrate fluorescence interference, kinetic; series mostly up to 57.5 µM
In short: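 Detection-system control: fluorescence of K48-linked DiUb-4IQF substrate (100 nM as added) tracked over time, Ex 525/Em 598, with pinned compounds and no enzyme, in pH 8 Tris buffer containing beta-mercaptoethanol and 0.05% Chaps.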

Compound	outcome
COc1ccc(S(=O)(=O)Nc2cnccc2C(=O)Nc2nc(-c3ccccc3)cs2)cc1	inactive
Cn1cnc(S(=O)(=O)Nc2cnccc2C(=O)Nc2nc(-c3ccccc3)cs2)c1	inactive
COc1ccccc1S(=O)(=O)Nc1cnccc1C(=O)Nc1nc(-c2ccccc2)cs1	inactive
COc1cccc(S(=O)(=O)Nc2cnccc2C(=O)Nc2nc(-c3ccccc3)cs2)c1	inactive
O=C(Nc1nc(-c2ccccc2)cs1)c1ccncc1NS(=O)(=O)c1c(F)cc(F)cc1F	inactive
Cc1ccc(S(=O)(=O)Nc2cnccc2C(=O)Nc2nc(C(=O)O)cs2)cc1	inactive
CCCc1ccc(C(=O)Nc2ccc(S(=O)(=O)Nc3nccs3)cc2)cc1	inactive
Cc1ccc(S(=O)(=O)Nc2cnccc2C(=O)Nc2nc(-c3ccc4c(c3)CCCC4)cs2)cc1	inactive
O=C(Nc1nc(-c2ccccc2)cs1)c1ccncc1NS(=O)(=O)c1ccc(F)cc1Cl	inactive
CC(C)Cc1ccc(-c2csc(Nc3ccc(S(=O)(=O)Nc4nccs4)cc3)n2)cc1	inactive
N#Cc1ccccc1S(=O)(=O)Nc1cnccc1C(=O)Nc1nc(-c2ccccc2)cs1	inactive
Cc1ccc(S(=O)(=O)Nc2cnccc2C(=O)Nc2nc(-c3ccccc3)cs2)cc1	inactive
Cc1ccc(S(=O)(=O)Nc2cnccc2C(=O)Nc2nc(-c3ccc(F)cc3)cs2)cc1	inactive
Cc1ccc(S(=O)(=O)Nc2cnccc2C(=O)Nc2ccc(C#N)cc2)cc1	inactive
O=C(Nc1nc(-c2ccc(F)cc2)cs1)c1ccncc1NS(=O)(=O)c1ccccc1Cl	inactive
Cc1ccc(-c2cc(C(=O)NC3CCCCC3)c3ccccc3n2)cc1C	inactive
Cc1ccc(S(=O)(=O)Nc2cnccc2C(=O)Nc2nc(-c3cccnc3)cs2)cc1	inactive
Cc1ccc(S(=O)(=O)Nc2cnccc2C(=O)Nc2nc(-c3cccc(F)c3)cs2)cc1	inactive
O=C(Nc1nc(-c2ccccc2)cs1)c1ccncc1NS(=O)(=O)c1ccc(Cl)cc1	inactive
O=C(Nc1nc(-c2ccccc2)cs1)c1ccncc1NS(=O)(=O)c1cccc(Cl)c1	inactive
O=C1CCCc2cc(S(=O)(=O)Nc3cnccc3C(=O)Nc3nc(-c4ccccc4)cs3)ccc2N1	inactive
Cc1ccc(S(=O)(=O)Nc2cnccc2C(=O)Nc2nc(-c3ccc(Cl)cc3)cs2)cc1	inactive
Cc1ccc(S(=O)(=O)Nc2cnccc2C(=O)Nc2nc(-c3cnn(C)c3)cs2)cc1	inactive
Cc1ccc(S(=O)(=O)Nc2cc([N+](=O)[O-])ccc2C(=O)Nc2nc(-c3ccccc3)cs2)cc1	inactive
Nc1ccc(S(=O)(=O)Nc2cnccc2C(=O)Nc2nc(-c3ccccc3)cs2)cc1	inactive

Assay: qHTS for Inhibitors of Ubiquitin-specific Protease USP2a Using CHOP2 as the Reporter: Cytotox Assay (AID 652170); further: nearly all actives have a fitted effect of over 70% in size; further: potency means the concentration at half of the fitted maximal effect
Details: HCT116 viability, CellTiter-Glo luminescence, 72 h; series mostly up to 46.1 µM
In short: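 Cytotoxicity read as ATP luminescence (CellTiter-Glo) after 72 hr compound treatment at 37 deg C. Cells: HCT116, 600/well in DMEM plus 10% FBS. Normalization between DMSO-treated cells and cell-free wells.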

Compound	Potency
Cc1ccc(S(=O)(=O)Nc2cnccc2C(=O)Nc2nc3ccccc3s2)cc1	inactive
CCc1ccc(S(=O)(=O)Nc2cnccc2C(=O)Nc2nc(-c3ccccc3)cs2)cc1	20.9 µM (active)
Cc1ccc(S(=O)(=O)Nc2cnccc2C(=O)NCCc2ccccc2)cc1	inactive
O=C(Nc1nc(-c2ccccc2)cs1)c1ccncc1NS(=O)(=O)c1ccc(F)cc1	inactive
O=S(=O)(Nc1nccs1)c1ccc(Nc2nc(-c3ccc(Cl)c(Cl)c3)cs2)cc1	inactive
N#Cc1ccc(S(=O)(=O)Nc2cnccc2C(=O)Nc2nc(-c3ccccc3)cs2)cc1	inactive
O=C(O)C1CCC(C(=O)Nc2ccc([S+](=O)([O-])Nc3nccs3)cc2)CC1 (stereo not drawn)	inactive
Cc1ccc(S(=O)(=O)Nc2cnccc2C(=O)Nc2nc(-c3nc4ccccc4s3)cs2)cc1	inactive
Nc1cccc(S(=O)(=O)Nc2cnccc2C(=O)Nc2nc(-c3ccccc3)cs2)c1	inactive
O=C(Nc1ccc(S(=O)(=O)Nc2nccs2)cc1)c1ccnc2ccccc12	inactive
O=C(Nc1nc(-c2ccccc2)cs1)c1ccncc1NS(=O)(=O)c1ccc(C(F)(F)F)cc1	inactive
O=C(Nc1nc(-c2ccccc2)cs1)c1ccncc1NS(=O)(=O)c1cccs1	inactive
COc1ccc(S(=O)(=O)Nc2cnccc2C(=O)Nc2nc(-c3ccccc3)cs2)cc1	inactive
Cn1cnc(S(=O)(=O)Nc2cnccc2C(=O)Nc2nc(-c3ccccc3)cs2)c1	inactive
COc1ccccc1S(=O)(=O)Nc1cnccc1C(=O)Nc1nc(-c2ccccc2)cs1	inactive
O=C(Nc1nc(-c2ccccc2)cs1)c1ccncc1NS(=O)(=O)c1c(F)cc(F)cc1F	inactive
Cc1ccc(S(=O)(=O)Nc2cnccc2C(=O)Nc2nc(C(=O)O)cs2)cc1	inactive

Compound	Potency
CCCc1ccc(C(=O)Nc2ccc(S(=O)(=O)Nc3nccs3)cc2)cc1	inactive
Cc1ccc(S(=O)(=O)Nc2cnccc2C(=O)Nc2nc(-c3ccc4c(c3)CCCC4)cs2)cc1	20.9 µM (active)
O=C(Nc1nc(-c2ccccc2)cs1)c1ccncc1NS(=O)(=O)c1ccc(F)cc1Cl	inactive
CC(C)Cc1ccc(-c2csc(Nc3ccc(S(=O)(=O)Nc4nccs4)cc3)n2)cc1	inactive
N#Cc1ccccc1S(=O)(=O)Nc1cnccc1C(=O)Nc1nc(-c2ccccc2)cs1	inactive
Cc1ccc(S(=O)(=O)Nc2cnccc2C(=O)Nc2ccc(C#N)cc2)cc1	inactive
O=C(Nc1nc(-c2ccc(F)cc2)cs1)c1ccncc1NS(=O)(=O)c1ccccc1Cl	inactive
Cc1ccc(-c2cc(C(=O)NC3CCCCC3)c3ccccc3n2)cc1C	inactive
Cc1ccc(S(=O)(=O)Nc2cnccc2C(=O)Nc2nc(-c3cccc(F)c3)cs2)cc1	20.9 µM (active)
O=C(Nc1nc(-c2ccccc2)cs1)c1ccncc1NS(=O)(=O)c1ccc(Cl)cc1	inactive
O=C(Nc1nc(-c2ccccc2)cs1)c1ccncc1NS(=O)(=O)c1cccc(Cl)c1	inactive
O=C1CCCc2cc(S(=O)(=O)Nc3cnccc3C(=O)Nc3nc(-c4ccccc4)cs3)ccc2N1	inactive
Cc1ccc(S(=O)(=O)Nc2cnccc2C(=O)Nc2nc(-c3ccc(Cl)cc3)cs2)cc1	23.5 µM (active)
Cc1ccc(S(=O)(=O)Nc2cnccc2C(=O)Nc2nc(-c3cnn(C)c3)cs2)cc1	inactive
Cc1ccc(S(=O)(=O)Nc2cc([N+](=O)[O-])ccc2C(=O)Nc2nc(-c3ccccc3)cs2)cc1	5.26 µM (active)
Nc1ccc(S(=O)(=O)Nc2cnccc2C(=O)Nc2nc(-c3ccccc3)cs2)cc1	inactive
